In PubChem BioAssay (NCI):
This is part of a sample that, as a whole, favours compounds with a hit. Of some 83,000 tested, about 20% had one in any assay.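 Single-dose data. Exposure time 48 hours. Values below 10 considered active.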 The source made the active and inactive calls.

Legend:
Assay in all cases: NCI-60 one-dose screen, 48 h (100 = growth as untreated, 0 = no growth, -100 = all killed)
Settings in all cases: 10 µM
T-47D breast = test system: T-47D breast
BT-549 breast = test system: BT-549 breast
MDA-MB-435 melanoma = test system: MDA-MB-435 melanoma
SW-620 colon = test system: SW-620 colon
MCF7 breast = test system: MCF7 breast
HCT-116 colon = test system: HCT-116 colon
HCC-2998 colon = test system: HCC-2998 colon
KM12 colon = test system: KM12 colon

Measured: growth

COc1cccc(C(=O)N(c2ccc(F)c(F)c2)C(C(=O)NC(C)(C)C)c2cc3c(C)cc(C)cc3nc2Cl)c1 (configuration not stated)
inactive: T-47D breast 46.6% | BT-549 breast 90.7% | MDA-MB-435 melanoma 63.2% | SW-620 colon 78.6% | MCF7 breast 45.6% | HCT-116 colon 34.8% | HCC-2998 colon 88.3% | KM12 colon 60.2%

Nc1c(CNCc2nnn(Cc3ccccc3)c2N)nnn1Cc1ccccc1
inactive: T-47D breast 101% | BT-549 breast 105% | MDA-MB-435 melanoma 107% | SW-620 colon 95.9% | MCF7 breast 101% | HCT-116 colon 103% | HCC-2998 colon 98.7% | KM12 colon 98.3%

O=C(OCC1OC(n2cc(C(F)(F)F)c(=O)[nH]c2=O)CC1OC(=O)c1ccc([N+](=O)[O-])cc1)c1ccc([N+](=O)[O-])cc1 (configuration not stated)
inactive: T-47D breast 74.4% | BT-549 breast 60.1% | MDA-MB-435 melanoma 50.6% | SW-620 colon 65.6% | MCF7 breast 33.6% | HCT-116 colon 72.7% | HCC-2998 colon 51.5% | KM12 colon 72.2%

CC(C)/C(=N/O)c1ccccc1
inactive: T-47D breast 114% | BT-549 breast 111% | MDA-MB-435 melanoma 107% | SW-620 colon 114% | MCF7 breast 107% | HCT-116 colon 109% | HCC-2998 colon 106% | KM12 colon 117%

CCCCCCCCCCSC(=N)N (tested in a mixture with another compound)
active: HCC-2998 colon -57.9%
inactive: T-47D breast 28% | BT-549 breast 75% | MDA-MB-435 melanoma 79.6% | SW-620 colon 38.6% | MCF7 breast 36.6% | HCT-116 colon 55.6% | KM12 colon 45.3%

O=CNc1c(Cl)cc2c(c1Cl)Cc1cc([N+](=O)[O-])ccc1-2
inactive: T-47D breast 30.6% | BT-549 breast 95.8% | SW-620 colon 41.4% | MCF7 breast 15.3% | HCC-2998 colon 92.5% | KM12 colon 25.6%
active: MDA-MB-435 melanoma 2.37% | HCT-116 colon 6.23%

CCSc1nc2c([nH]1)c(=O)n(C)c(=S)n2C
inactive: T-47D breast 99.6% | BT-549 breast 118% | MDA-MB-435 melanoma 109% | SW-620 colon 102% | MCF7 breast 113% | HCT-116 colon 114% | HCC-2998 colon 106% | KM12 colon 103%

CCCCCCCC/C=C/CCCCCCCCC1=NCCN1CCO
active: HCT-116 colon 7.94%
inactive: T-47D breast 79.7% | BT-549 breast 83.1% | MDA-MB-435 melanoma 68.9% | SW-620 colon 40% | MCF7 breast 71.2% | HCC-2998 colon 97.8% | KM12 colon 62.5%

CCOC(=O)C(CCC1=NC(C)(C)CC(C)O1)C(=O)OCC (configuration not stated)
inactive: T-47D breast 102% | BT-549 breast 88.9% | MDA-MB-435 melanoma 104% | SW-620 colon 56.7% | MCF7 breast 72.8% | HCT-116 colon 46% | HCC-2998 colon 98.8% | KM12 colon 94.4%

CS(=O)(=O)Nc1ccc(OCc2nnc(-c3ccc(Cl)cc3)o2)c(F)c1
inactive: T-47D breast 63.1% | BT-549 breast 89.4% | MDA-MB-435 melanoma 104% | SW-620 colon 108% | MCF7 breast 81.7% | HCT-116 colon 86.9% | HCC-2998 colon 101% | KM12 colon 98.6%

C[C@@H]1C(=O)N(C[C@H](Cc2ccccc2)NC(=O)OCc2ccccc2)[C@]1(Cc1ccccc1)C(=O)OCc1ccccc1
inactive: BT-549 breast 62.9% | MDA-MB-435 melanoma 52% | SW-620 colon 52.6% | MCF7 breast 35% | HCT-116 colon 32.3% | HCC-2998 colon 71% | KM12 colon 26.6%
active: T-47D breast 7.82%

O=S(=O)(NCl)c1ccccc1
inactive: T-47D breast 92% | BT-549 breast 102% | MDA-MB-435 melanoma 98.9% | SW-620 colon 107% | MCF7 breast 85.5% | HCT-116 colon 101% | HCC-2998 colon 97.3% | KM12 colon 102%

O=C(NCCc1nccs1)c1cnc2c(S)cccc2c1
active: SW-620 colon 4.05% | MCF7 breast -3.22% | HCT-116 colon 2.16%
inactive: T-47D breast 10.8% | BT-549 breast 48.1% | MDA-MB-435 melanoma 26.4% | HCC-2998 colon 35.5% | KM12 colon 19.6%

COc1cc(/C=C/C(=O)c2cc(-c3ccccc3)ccc2O)cc(OC)c1OC
inactive: T-47D breast 43.4% | BT-549 breast 88.8% | MDA-MB-435 melanoma 55.4% | SW-620 colon 81.9% | MCF7 breast 47% | HCT-116 colon 61.3% | HCC-2998 colon 97% | KM12 colon 78.6%

CCOC(=O)/C(C#N)=C(/C)C1CC1
inactive: T-47D breast 103% | BT-549 breast 107% | MDA-MB-435 melanoma 106% | SW-620 colon 108% | MCF7 breast 101% | HCT-116 colon 110% | HCC-2998 colon 112% | KM12 colon 106%

O=[N+]([O-])c1cc2ncccc2c2ncccc12
inactive: T-47D breast 74.6% | BT-549 breast 89.6% | MDA-MB-435 melanoma 61.9% | SW-620 colon 85.4% | MCF7 breast 60.6% | HCT-116 colon 53.5% | HCC-2998 colon 108% | KM12 colon 96.3%

O=C(O)CNS(=O)(=O)c1ccc(OCCOc2ccc(S(=O)(=O)NCC(=O)O)cc2)cc1
inactive: T-47D breast 93.5% | BT-549 breast 105% | MDA-MB-435 melanoma 113% | SW-620 colon 103% | MCF7 breast 98.6% | HCT-116 colon 103% | HCC-2998 colon 98.1% | KM12 colon 99.5%

O=C1/C(=C/c2ccc(O)cc2)Oc2ccc(Cl)cc21
inactive: T-47D breast 72.2% | BT-549 breast 63.1% | MDA-MB-435 melanoma 82.5% | SW-620 colon 103% | MCF7 breast 43.2% | HCT-116 colon 65.7% | HCC-2998 colon 101% | KM12 colon 101%

CCc1ccc(Nc2cc(C)nc3nc(C)nn23)cc1
inactive: BT-549 breast 40.7%
active: T-47D breast -68.3% | MDA-MB-435 melanoma -97.2% | SW-620 colon -68.9% | MCF7 breast -92% | HCT-116 colon -90.7% | HCC-2998 colon -69.8% | KM12 colon 3.49%

COc1cc(C2=Nc3c/c(=C\c4c(O)[nH]c5ccc(Cl)cc45)ccc3=N2)cc(OC)c1OC
inactive: T-47D breast 48.5% | HCC-2998 colon 66.3%
active: BT-549 breast -28.2% | MDA-MB-435 melanoma -65.7% | SW-620 colon -48.2% | MCF7 breast -41.8% | HCT-116 colon -51.4% | KM12 colon 5.27%

CC(=O)[C@H]1CC[C@H]2[C@@H]3CC[C@@H]4CC=C(C=O)C[C@]4(C)[C@H]3CC[C@]12C
inactive: T-47D breast 85.6% | BT-549 breast 85.8% | MDA-MB-435 melanoma 97.3% | SW-620 colon 106% | MCF7 breast 81.1% | HCT-116 colon 87% | HCC-2998 colon 89.5% | KM12 colon 104%

C/C(=N\NC(N)=S)C(C)(C)O
inactive: T-47D breast 57.1% | BT-549 breast 104% | MDA-MB-435 melanoma 96.9% | SW-620 colon 77.4% | MCF7 breast 27.1% | HCC-2998 colon 102% | KM12 colon 99.7%
active: HCT-116 colon 6.43%

Cc1ccc2c3c(cccc13)-c1ccccc1C2=O
inactive: T-47D breast 84.9% | BT-549 breast 106% | MDA-MB-435 melanoma 98.9% | SW-620 colon 93% | MCF7 breast 96.6% | HCT-116 colon 86.4% | HCC-2998 colon 89% | KM12 colon 54.4%

CCn1nc(-c2ccccn2)c2cccnc2c1=S
active: MCF7 breast 7.88%
inactive: T-47D breast 42% | BT-549 breast 104% | MDA-MB-435 melanoma 81.2% | SW-620 colon 79.4% | HCT-116 colon 17.1% | HCC-2998 colon 72.4% | KM12 colon 72.8%

CCOC(=O)Nc1ccc2c(c1)C(=O)N(CCOC)c1ccccc1O2
inactive: T-47D breast 30.5% | BT-549 breast 52.8% | SW-620 colon 32% | MCF7 breast 14.4% | HCT-116 colon 24.4% | HCC-2998 colon 55.3% | KM12 colon 23%
active: MDA-MB-435 melanoma -14.2%

COc1ccc(NC(=O)c2sc3nc4c(cc3c2N)C(O)CCC4)cc1 (configuration not stated)
inactive: T-47D breast 93.9% | BT-549 breast 97.4% | MDA-MB-435 melanoma 84.6% | SW-620 colon 95.8% | MCF7 breast 89.6% | HCT-116 colon 104% | HCC-2998 colon 113% | KM12 colon 98%

O=C1CC(c2cccc(-c3cccnc3)c2)=Nc2ccc(Br)cc2N1
inactive: MDA-MB-435 melanoma 43.5% | SW-620 colon 81.8% | MCF7 breast 23.6% | HCT-116 colon 23% | HCC-2998 colon 74.8% | KM12 colon 49.4%
active: T-47D breast -11.6% | BT-549 breast -3.46%

Cc1nc(N)sc1Sc1nc2ccc(Cl)cc2c(=O)n1-c1ccc(Oc2ccccc2)cc1
inactive: T-47D breast 75.5% | BT-549 breast 63.2% | MDA-MB-435 melanoma 88.1% | SW-620 colon 66.1% | MCF7 breast 87.4% | HCT-116 colon 33.3% | HCC-2998 colon 74.1% | KM12 colon 79.8%

CCOC(=O)c1ccc(NC(=O)Nc2nncs2)cc1
inactive: T-47D breast 49.3% | BT-549 breast 13.7% | SW-620 colon 18% | MCF7 breast 21.7% | HCT-116 colon 12.6% | HCC-2998 colon 18.8% | KM12 colon 12.4%
active: MDA-MB-435 melanoma -41.3%

CCOC(=O)Cn1nnc(-c2ccc(OCc3ccccc3F)cc2)n1
inactive: T-47D breast 72.6% | BT-549 breast 96.9% | SW-620 colon 83.3% | MCF7 breast 75.8% | HCT-116 colon 80.1% | HCC-2998 colon 100% | KM12 colon 75.6%
active: MDA-MB-435 melanoma -2.38%

COc1cc(Cn2c(-c3ccccc3)c(Cl)c3c2-c2oncc2CC3)cc(OC)c1
active: MDA-MB-435 melanoma -0.829%
inactive: T-47D breast 73.8% | BT-549 breast 87.4% | SW-620 colon 15.8% | MCF7 breast 102% | HCT-116 colon 47.5% | HCC-2998 colon 84.4% | KM12 colon 41.7%

CCNC1(NC#N)CCCCC1
inactive: T-47D breast 104% | BT-549 breast 110% | MDA-MB-435 melanoma 97.7% | SW-620 colon 104% | MCF7 breast 104% | HCT-116 colon 103% | HCC-2998 colon 96.2% | KM12 colon 105%

N#C/C(=C/c1cc([N+](=O)[O-])ccc1Cl)C(N)=O
inactive: T-47D breast 90.4% | BT-549 breast 96.8% | MDA-MB-435 melanoma 71.5% | SW-620 colon 46.6% | MCF7 breast 57.3% | HCC-2998 colon 106% | KM12 colon 91.5%
active: HCT-116 colon 10%

COc1cc(C2c3cc4c(cc3C(O)C(CO)C2CO)OCO4)cc(OC)c1OC (configuration not stated)
active: MDA-MB-435 melanoma -53.1%
inactive: T-47D breast 45.7% | BT-549 breast 58.7% | SW-620 colon 19.6% | MCF7 breast 17.5% | HCT-116 colon 23.1% | HCC-2998 colon 40.9% | KM12 colon 16.1%
